Compounds without any hit were thinned out: in the full panel of roughly 79,000, 15% have a hit. Cut-off read from the data, not from the text of the source: active = growth inhibition above about 70%; inactive = the rest.
Legend:
[1] = NCI Yeast Anticancer Drug Screen. Data for the rad50 strain (AID 155);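 note: 0% = growth of vehicle-only cultures of the same strain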; details: S. cerevisiae rad50 strain growth inhibition, active compounds read high; at 50.0 µM unless noted
Summary of the method: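 Growth of the mutant yeast was measured after compound exposure and referenced to vehicle-treated cultures.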

[2] = NCI Yeast Anticancer Drug Screen. Data for the mec2-1 strain (AID 157); details: S. cerevisiae mec2-1 strain, active compounds read high; at 50.0 µM unless noted
Summary of the method: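 Each compound was tested on mec2-1 yeast, a strain altered in DNA damage repair or cell cycle control. Growth inhibition is reported relative to vehicle.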

[3] = NCI Yeast Anticancer Drug Screen. Data for the sgs1 mgt1 strain (AID 161);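 note: 0% = growth of cultures given vehicle only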; details: S. cerevisiae sgs1 mgt1 strain, active compounds read high; at 50.0 µM unless noted
Summary of the method: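 Inhibition of yeast growth, normalised to vehicle-treated controls, is reported for a strain bearing genetic alterations in DNA damage repair.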

[4] = NCI Yeast Anticancer Drug Screen. Data for the cln2 rad14 strain (AID 165);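 note: 0% = growth equal to vehicle treated cultures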; details: S. cerevisiae cln2 rad14 strain, active compounds read high; at 50.0 µM unless noted
Summary of the method: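 Test compounds were added to cln2 rad14 yeast cultures; inhibition of growth was then determined by comparison with vehicle treatment.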

[5] = NCI Yeast Anticancer Drug Screen. Data for the bub3 strain (AID 167); details: S. cerevisiae bub3 mutant strain, active compounds read high; at 50.0 µM unless noted
Summary of the method: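 Whole-cell yeast assay. The mutant strain was incubated with compounds, and growth inhibition was determined by comparison with vehicle-treated cells.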

[6] = NCI Yeast Anticancer Drug Screen. Data for the mlh1 rad18 strain (AID 175); details: S. cerevisiae mlh1 rad18 strain growth inhibition, active compounds read high; at 50.0 µM unless noted
Summary of the method: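 Inhibition values reflect reduced growth of mutant yeast versus vehicle-treated controls following compound exposure; the mutations affect DNA damage repair.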

Measured: growth inhibition

Cc1cccc(/C=N/NC(=S)NC(C)(C)C)n1
inactive: [1] -17.4% | [2] -32.4% | [3] -4.45% | [4] 0.1% | [5] 15.8% | [6] -27.1%

CC1(O)CC(=O)c2c(cc3ccc(-c4c5c(c(O)c6c(O)cccc46)C(=O)CC(C)(O)C5)c(O)c3c2O)C1 (stereo not drawn)
inactive: [1] 54.1% | [2] 48.1% | [3] 35.5% | [4] 23.8% | [5] 19.7% | [6] 9.95%

C=C1C(=O)OC2C3[C@@]4(C)O[C@H]4[C@H]4O[C@@]34[C@](C)(O)CC(OC(C)=O)[C@@H]12 (stereo partly drawn)
inactive: [1] -16.4% | [2] -30.6% | [3] -7.3% | [4] -7.45% | [5] -24.4% | [6] -22.1%
